Source: PubChem BioAssay (The Scripps Research Institute Molecular Screening Center)
This is a sample that favours compounds with a hit; in the whole collection about 3.5% have one here.
TEAD-YAP inh: TEAD-YAP interaction inhibition, primary screen, TEAD-YAP interaction inhibitor project, luminescence, HEK-TIYL cells; inhibition, % at 9.12 µM; actives 1.4% (n = 640,000); TEAD-Gal4/YAP UAS-luciferase luminescence; AID 1259422, 2018; in the data active means inhibition above about 32%
FBW7 activator: FBW7 E3 ligase activators, primary screen, biochemical, AlphaScreen, human | AID 1259310, 2017 | normalized activity (activation), % at 26.1 µM | actives 0.13% (n = 650,000) | AlphaScreen FBW7–phospho-cyclin E peptide binding, activator screen | F-box/WD repeat-containing protein 7 (Homo sapiens), Q969H0; in the data active means normalized activity above about 1.9%;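 further: purified mutant Fbw7 with reduced substrate affinity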
GPR151 ag: activators of human GPR151, primary screen, cell-based, PathHunter beta-arrestin, luminescence | G-protein coupled receptor 151 (Homo sapiens), Q8TDV0 | PathHunter beta-arrestin GPR151 cells | activation, % at 11.2 µM | actives 1% (n = 650,000) | AID 1508602, 2020; in the data active means activation above about 4.9%
Target sequence (Q8TDV0 whole entry, looked up): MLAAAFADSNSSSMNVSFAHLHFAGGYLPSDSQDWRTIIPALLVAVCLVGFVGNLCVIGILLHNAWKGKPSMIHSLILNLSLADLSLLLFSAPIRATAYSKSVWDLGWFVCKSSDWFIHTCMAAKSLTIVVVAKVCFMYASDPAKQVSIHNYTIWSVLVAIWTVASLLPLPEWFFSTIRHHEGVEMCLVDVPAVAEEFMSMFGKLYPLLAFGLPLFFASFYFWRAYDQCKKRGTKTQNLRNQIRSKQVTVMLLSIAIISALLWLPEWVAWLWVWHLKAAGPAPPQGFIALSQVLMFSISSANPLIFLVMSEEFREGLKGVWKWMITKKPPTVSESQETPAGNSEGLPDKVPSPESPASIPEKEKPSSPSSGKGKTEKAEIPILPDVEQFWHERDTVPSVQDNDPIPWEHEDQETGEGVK
MITF inh: MITF inhibitors, primary screen, biochemical, AlphaScreen, human. inhibition, % at 2.6 µM. actives 0.91% (n = 650,000). AlphaScreen MITF homodimerization, bead proximity signal. AID 1259374, 2018. Microphthalmia-associated transcription factor (Homo sapiens), O75030; in the data active means inhibition above about 50%
MITF confirm: MITF inhibitors, retest of hits, confirmation, biochemical, AlphaScreen, triplicate; shares compounds with MITF inh; AlphaScreen MITF homodimerization, biotin/His-MITF beads; inhibition, % at 2.6 µM; actives 16% (n = 4,700); AID 1259372, 2018;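 active means inhibition above a cutoff derived from the DMSO control wells, cut at about 28% in these data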;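 further: inhibitors lower the bead chemiluminescence by keeping MITF from dimerizing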
AS interf DR: AlphaScreen optical interference compounds, dose response, counter-screen, biochemical, HTS. shares compounds with MITF inh. AlphaScreen optical interference counterscreen, cell-free. IC50, µM. actives 6% (n = 480). AID 1259373, 2018; call rule not given here
AlphaScreen intf2: AlphaScreen optical interference compounds, counter-screen for MITF inhibitor project, biochemical, triplicate; shares compounds with MITF inh; LysRS AlphaScreen counterscreen, signal interference; inhibition, % at 2.6 µM; actives 7.6% (n = 4,700);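 active means inhibition above a cutoff derived from the DMSO control wells, cut at about 30% in these data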
Hits are given with their value; n = inactive; x = no result shown; ! = not confirmed by another sample.

SMILES	TEAD-YAP inh	FBW7 activator	GPR151 ag	MITF inh	MITF confirm	AlphaScreen intf2	others
O=C(O)CCNC(=S)Nc1ccccc1	n	n	n	n	x	x
CN(/C=C/C=[N+](C)c1ccccc1)c1ccccc1	n	n	n	n	x	x
COc1ccccc1NC(=S)NCCN1CCOCC1	n	n	n	n	x	x
COc1ccc(C(=O)N/N=C/c2ccc(O)c(O)c2)cc1Br	n	n	n	n	x	x
O=C(Nc1cc([N+](=O)[O-])ccc1C(=O)O)c1ccccc1	n	n	n	n	x	x
OC(CNNc1c(F)c(F)cc(F)c1F)COc1ccccc1 (stereo unspecified)	n	n	n	58.4	n	n
O=C(Nc1ccc(C(F)(F)F)cc1)c1cc(S(=O)(=O)N2CC3CC(C2)c2cccc(=O)n2C3)ccc1F (stereo unspecified)	n	n	n	n	x	x
O=C(Nc1nc(-c2ccc(F)cc2)cs1)c1cc2cc(Br)cc(Br)c2oc1=O	n	n	n	100	n	n
CS(=O)(=O)c1ccc2nc(NC(=O)C3=COCCO3)sc2c1	n	n	n	n	x	x
CC1=CC(C)(C)N(C(=O)CNCCN2CCOCC2)c2cc(C)ccc21	n	n	n	58.8	n	n
C(=N\Nc1nncc2ccccc12)/c1ccccn1	78	n	n	82	n	n
CS(=O)(=O)c1ccc(-c2ccnc(Nc3ccc(-n4ccnn4)cc3)n2)cc1	n	n	n	n	x	x
Nc1cccc(-c2nc3ccc(N)cc3[nH]2)c1	n	n	n	n	x	x
Cc1nn(C)c(C)c1/C=C(/C(=O)C(C)C)n1cncn1	n	n	n	n	x	x
COc1ccccc1C(=O)NC(=S)NNC(=O)c1ccccc1C	n	n	n	n	x	x
O=C(c1ccco1)N1CCN(Cc2cccnc2)CC1	n	n	n	66	n	n
COc1ccc(-c2cnnc(N[C@H]3CCCCNC3=O)n2)cc1	n	n	n	n	x	x
COc1ccccc1-c1nc2s/c(=C\c3ccccc3)c(=O)n2n1	n	n	n	n	x	x
COC(=O)C1Sc2[nH]c(=O)sc2C(c2ccc(OC)cc2)C1C(=O)OC (stereo unspecified)	n	n	n	52	n	n
CSc1ccc(CN2CCN(S(=O)(=O)Cc3ccccc3)CC2)cc1	n	n	n	72	n	n
O=C(N[C@H]1C[C@H]2C(=O)N[C@@H](Cc3ccccc3)C(=O)N2C1)Oc1ccc(F)cc1	n	n	n	n	x	x
COc1ccc(-c2ncn(-c3ccc(Nc4ncc5ccc(-c6cnn(C)c6)cc5n4)cc3)n2)cn1	n	n	n	55	n	n
COc1ccccc1C(=O)Nc1ccc(N2CCCS2(=O)=O)cc1	n	n	n	n	x	x
CC1CN2C(=O)Cc3c(S(=O)(=O)NCc4cccs4)ccc(c32)S1 (stereo unspecified)	n	n	n	n	x	x
COc1cccc(CN2CCN(Cc3cc(OC)cc(OC)c3)CC2)c1	n	n	n	80	n	n
SMILES	TEAD-YAP inh	FBW7 activator	GPR151 ag	MITF inh	MITF confirm	AlphaScreen intf2	others
COc1ccc(C(=O)NCCN2CCOCC2)c(OC)c1	n	n	n	53	n	n
Cc1cc(=O)n(C)c(=O)n1CCCCCCNCc1ccccc1	n	n	n	76.7	n	n
O=S(=O)(Cc1ccc(Cl)cc1)N1CCN(Cc2ccccc2)CC1	n	n	n	n	x	x
O=C(CNCCCN1CCOCC1)Nc1ccc(C(=O)N2CCCCC2)cc1	n	n	n	85	n	n
O=C(O)c1ccc(-c2cnc3ccc(NC4CCC(O)CC4)nn23)cc1 (stereo unspecified)	n	n	n	n	x	x
COc1ccccc1N1C(=O)S/C(=C\c2ccc(N3CCOCC3)cc2)C1=O	n	n	n	n	x	x
CC(C)(C)c1ccccc1NC(=O)CCl	n	n	n	n	x	x
Cc1ccc2c(c1)C(C)CC(C)(C)N2C(=O)CNCCN1CCOCC1 (stereo unspecified)	n	n	n	87.1	n	n
CC(Sc1nncs1)C(=O)NC1CCCc2ccccc21 (stereo unspecified)	n	n	n	n	x	x
O=C(CNCCCN1CCOCC1)Nc1ccccc1N1CCCCCC1	n	n	n	70.6	n	n
CN1CCN(CC(O)Cn2cc(C=O)c3ccccc32)CC1 (stereo unspecified)	n	n	n	66	n	n
CCCCNCCOc1ccccc1OCC	n	n	n	61	33	n	AS interf DR=n
O=C1NC(=O)C2(CCCc3sccc32)N1 (stereo unspecified)	n	n	n	n	x	x
CNC(=O)c1nnc(-c2ccccc2)o1	n	n	n	78.0	n	n
CCOC(=O)N1CCC(N(CCN(C)C)C(=S)Nc2cccc(CC)c2)CC1	n	n	n	n	x	x
COc1cccc(OC)c1C(=O)N1CCN(Cc2ccccc2[N+](=O)[O-])CC1	n	n	n	56	n	n
COc1ccc(NC(=O)COc2ccc(C)cc2C(C)(C)C)cc1	n	n	n	n	x	x
Fc1cccc(CN2CCN(Cc3ccc4ccccc4c3)CC2)c1	n	n	n	72	n	n
CCc1ccc(C(=O)Nc2ccc(I)cn2)cc1	n	n	n	n	x	x
Nc1ncc(-c2ccccc2)nc1N1CCC(C(=O)O)CC1	n	n	n	n	x	x
CN(C)C(=O)CSc1nc2ccccc2n1CC(=O)NC(C)(C)C	n	n	n	n	x	x
CCS(=O)(=O)NCC(c1cccs1)S(=O)(=O)c1ccc(C)cc1 (stereo unspecified)	n	3.2	n	85	82	n	AS interf DR=n
CC1CN(C2CCN(Cc3ccc(Br)cc3)CC2)CC(C)O1 (stereo unspecified)	n	n	n	n	x	x
COc1ccc(CN2CCC(N3CC(C)OC(C)C3)CC2)c(OC)c1 (stereo unspecified)	n	n	n	94.9	n	n
CC(=O)Nc1ccc(Nc2cc(C)nc(Nc3ccc4ncccc4c3)n2)cc1	n	n	n	n	x	x
CCOC(=O)c1c(N)n(C(C)CO)c2nc3ccccc3nc12 (stereo unspecified)	n	n	n	53.0	n	n
OCCN1CCN(Cc2cccc3ccccc23)CC1	n	n	n	n	x	x
CN(C)c1ccc(O)c2c1C[C@H]1C[C@H]3[C@H](N(C)C)C(=O)C(C(N)=O)=C(O)[C@@]3(O)C(=O)C1=C2O	n	n	n	73!	64	n	AS interf DR=n
CC(C)CCNC(=O)/C=C/c1ccc2c(c1)OCO2	n	n	n	n	x	x
Cc1ccc(-c2cnn3c(NCc4cccs4)ccnc23)cc1	n	n	n	n	x	x
